{
  "source": "PubChem BioAssay AID588342",
  "about": "(National Center for Advancing Translational Sciences (NCATS), 2011)",
  "note": "Among all 360,000 compounds or so, about 25,000 (6.9%) were called active. Not shown: some 9% with an inconclusive outcome. This is one part of a sample in which actives are shown more often than they occur. Values without a mark were called inactive. Calls follow the shape of the dose curve; as a rule, active = well fitted inhibition curve with a large enough effect; inconclusive = small, poorly fitted or top-dose-only effect; inactive = flat fitted curve, though single readings scatter. Potency is read from the fitted curve at half-maximal effect.",
  "data": [
    {"molecular_target": "Luciferin 4-monooxygenase (Photinus pyralis) (UniProt P08659)", "sequence (P08659 whole entry, looked up)": "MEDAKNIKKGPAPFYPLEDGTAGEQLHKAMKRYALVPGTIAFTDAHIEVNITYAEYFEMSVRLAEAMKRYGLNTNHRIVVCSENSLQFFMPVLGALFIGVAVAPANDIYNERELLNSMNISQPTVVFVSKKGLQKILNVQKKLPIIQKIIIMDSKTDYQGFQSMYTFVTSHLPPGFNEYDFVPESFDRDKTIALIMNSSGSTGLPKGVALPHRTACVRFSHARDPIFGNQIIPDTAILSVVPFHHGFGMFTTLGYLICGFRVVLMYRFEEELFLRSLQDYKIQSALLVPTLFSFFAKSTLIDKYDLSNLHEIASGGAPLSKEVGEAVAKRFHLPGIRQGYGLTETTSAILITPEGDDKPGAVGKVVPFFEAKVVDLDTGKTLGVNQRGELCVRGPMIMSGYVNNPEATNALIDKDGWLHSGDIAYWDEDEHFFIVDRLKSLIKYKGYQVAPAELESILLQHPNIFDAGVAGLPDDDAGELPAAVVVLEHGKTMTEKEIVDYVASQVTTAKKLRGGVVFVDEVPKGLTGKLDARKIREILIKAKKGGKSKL", "experiment": "qHTS profiling assay for firefly luciferase inhibitor/activator using purifed enzyme and Km concentrations of substrates (counterscreen for miR-21 project); also: nearly all actives have a fitted effect of over 55% in size;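 as to activity change, negative = inhibition: plate controls were vehicle for no effect and reference inhibitor for full effect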", "conditions": "purified FLuc, luminescence inhibition; series mostly up to 57.5 µM; activity change, negative = inhibition: at the top concentration", "procedure,_shortened": "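Purified P. pyralis luciferase (10nM final) with 10uM D-luciferin and 10uM ATP (Km levels) in 50mM Tris acetate pH 7.5, 10mM Mg acetate, 0.01% Tween-20, 0.05% BSA; qHTS 6-point titration, ~60 µM downward; luminescence read.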", "units": {"activity change, negative = inhibition": "%"}, "values": [
      {"smiles": "CC(C)c1ccc(NC(=O)Cn2ncc3ccccc32)cc1", "Potency": "10.7 µM (active)"},
      {"smiles": "Cn1c(=O)c2c(nc(SCC(=O)Nc3ccc(F)cc3)n2Cc2ccc(Cl)cc2)n(C)c1=O", "activity change, negative = inhibition": -3.31},
      {"smiles": "COCCCNC(=O)c1c(NC(=O)c2cc(=O)c3cc(C)c(C)cc3o2)sc2c1CCCC2", "activity change, negative = inhibition": 0.689},
      {"smiles": "Clc1ccc(CSc2nncn3c2cc2occc23)cc1", "activity change, negative = inhibition": -18.1},
      {"smiles": "Cc1ccc(NC(=O)CCNC(=O)c2ccc([N+](=O)[O-])cc2)cc1S(=O)(=O)N1CCOCC1", "activity change, negative = inhibition": 4.27},
      {"smiles": "O=C(CSc1ncnc2sccc12)N1CCN(C(=O)c2cccs2)CC1", "activity change, negative = inhibition": -7.48},
      {"smiles": "O=C(Nc1ncccc1O)c1ccc(C(=O)c2ccccc2)cc1", "Potency": "26.9 µM (active)"},
      {"smiles": "Cc1ccc(Cn2c(=O)n(CCCC(=O)NCc3ccccc3Cl)c(=O)c3ccccc32)cc1", "activity change, negative = inhibition": 3.41},
      {"smiles": "CCOC(=O)c1[nH]c(C)c(C(=O)OCC(=O)N2c3ccccc3CC2C)c1C", "note": "(stereo unspecified)", "activity change, negative = inhibition": -1.78},
      {"smiles": "O=C(CSc1oc(-c2ccco2)nc1S(=O)(=O)c1ccc(Cl)cc1)c1ccccc1", "activity change, negative = inhibition": 1.52},
      {"smiles": "COc1cc(OC)cc(C(=O)Nc2cc3nn(-c4ccccc4)nc3cc2Cl)c1", "Potency": "5.36 µM (active)"},
      {"smiles": "CC(=O)N1c2ccc(S(=O)(=O)N(C)CC(=O)N(C)Cc3ccccc3)cc2CC1C", "note": "(stereo unspecified)", "activity change, negative = inhibition": 4.32},
      {"smiles": "CC(NCCc1ccc(S(N)(=O)=O)cc1)C(=O)NCc1ccccc1", "note": "(stereo unspecified)", "activity change, negative = inhibition": 2},
      {"smiles": "Cc1ccc(CN2CCCOCCS2(=O)=O)cc1", "activity change, negative = inhibition": -0.0995},
      {"smiles": "O=C(c1cc(-c2cccs2)on1)N1CCCCC1", "Potency": "23.9 µM (active)"},
      {"smiles": "COc1ccc(-c2cn3ccsc3n2)cc1", "Potency": "2.39 µM (active)"},
      {"smiles": "O=C(Cn1cnc2c(cnn2-c2ccccc2)c1=O)NCc1ccccc1", "activity change, negative = inhibition": 0.29},
      {"smiles": "O=C1CC[C@H](O)CCN1[C@H](CSc1ccc(Br)cc1)Cc1ccccc1", "activity change, negative = inhibition": -2.89},
      {"smiles": "CCC1=[N+]([O-])C(C)(/C(C)=N\\O)N(O)C1(C)C", "note": "(stereo unspecified)", "activity change, negative = inhibition": 0.914},
      {"smiles": "Nc1[nH]c(=S)nc2nc(-c3ccccc3)c(-c3ccccc3)nc12", "activity change, negative = inhibition": -0.431},
      {"smiles": "CCC(=O)N1c2ccccc2CC1C(=O)N1CCN(c2cccc(OC)c2)CC1", "note": "(stereo unspecified)", "activity change, negative = inhibition": 1.83},
      {"smiles": "O=C(Nc1cccc(OCC(=O)N2CCOCC2)c1)C1CCCCC1", "activity change, negative = inhibition": 0.505},
      {"smiles": "O=S(=O)(Nc1ccc(-c2ccc(N3CCOCC3)nn2)cc1)c1cc(Cl)ccc1Cl", "Potency": "23.9 µM (active)"},
      {"smiles": "c1ccc(CSCCc2ccncc2)cc1", "activity change, negative = inhibition": 3.4},
      {"smiles": "CCOC(=O)c1cccc(NC(=O)CCOc2ccccc2)c1", "activity change, negative = inhibition": -10.1},
      {"smiles": "CC1CN/C(=C\\C(=O)c2ccc(Br)cc2)C(=O)N1", "note": "(stereo unspecified)", "Potency": "1.9 µM (active)"},
      {"smiles": "NS(=O)(=O)c1ccc(CCNS(=O)(=O)c2cccc3cccnc23)cc1", "activity change, negative = inhibition": 0.297},
      {"smiles": "CCn1c(SCC(=O)c2ccc(Cl)s2)nnc1-c1cccs1", "Potency": "16.9 µM (active)"},
      {"smiles": "COc1ccc(C(=O)NCc2ccc(Cl)cc2)cc1S(=O)(=O)N1CCCC1", "activity change, negative = inhibition": -5.91},
      {"smiles": "Cc1ccc(CCNC(=O)c2ccc(CNS(=O)(=O)c3ccc(C)cc3)cc2)cc1", "activity change, negative = inhibition": -4.15},
      {"smiles": "CCC(=O)Nc1ccc2nc(SCC(=O)N3CCc4ccccc43)sc2c1", "activity change, negative = inhibition": -6.93},
      {"smiles": "COCC(=O)Nc1nnc(COc2ccccc2)s1", "activity change, negative = inhibition": -10.1},
      {"smiles": "COc1cc2sc(C)nc2cc1C", "activity change, negative = inhibition": -2.95},
      {"smiles": "Cc1ccc(C)c(S(=O)(=O)c2nnn3c2nc(N2CCOCC2)c2sccc23)c1", "activity change, negative = inhibition": -0.222},
      {"smiles": "Cc1cc(C)cc(NC(=O)Cn2nc(N3CCN(c4ccccc4)CC3)ccc2=O)c1", "activity change, negative = inhibition": -14.4},
      {"smiles": "O=C1NNC(c2ccccc2)=N/C1=C\\c1ccc(Cl)cc1", "activity change, negative = inhibition": -1.28},
      {"smiles": "COC(=O)c1cc(NC2c3ccccc3C(=O)N2c2ccc(Cl)cn2)cc(C(=O)OC)c1", "note": "(stereo unspecified)", "Potency": "6.01 µM (active)"},
      {"smiles": "O=C(Nc1ccncc1)c1ccccc1[N+](=O)[O-]", "activity change, negative = inhibition": 3.49},
      {"smiles": "O=C(CCNS(=O)(=O)c1ccccc1)NCCSc1ccc(Br)cc1", "activity change, negative = inhibition": -0.614},
      {"smiles": "COc1ccc(NC(=O)C2CCN(c3ccc(Sc4ccc(C)cc4)nn3)CC2)c(OC)c1", "activity change, negative = inhibition": 4.7},
      {"smiles": "CCCSc1nsc(N)n1", "activity change, negative = inhibition": 1.46},
      {"smiles": "O=C(NC(=S)Nc1ccc(NC(=O)c2cccs2)cc1)c1ccc([N+](=O)[O-])cc1", "activity change, negative = inhibition": 0.372},
      {"smiles": "CN(C)CCCNC(=S)N1CCN(c2nc(-c3ccccc3)cs2)CC1", "activity change, negative = inhibition": -15.6},
      {"smiles": "CN1CCN(C(=O)C(=O)c2cn(CC(=O)N3CCCC3)c3ccccc23)CC1", "activity change, negative = inhibition": 4.17},
      {"smiles": "CCOC(=O)C1C(=O)C=C(c2ccc(OC)cc2)CC1c1ccco1", "note": "(stereo unspecified)", "Potency": "13.5 µM (active)"},
      {"smiles": "O=C(Nc1ccccn1)C1CCN(S(=O)(=O)c2ccccc2)CC1", "Potency": "23.9 µM (active)"},
      {"smiles": "Cc1ccc(-c2nc(S(=O)(=O)c3ccc(C)cc3)c(N3CCCCCC3)o2)cc1", "activity change, negative = inhibition": -8.52},
      {"smiles": "Cc1ccccc1OCC(=O)Nc1c(C(=O)Nc2ccccc2F)oc2ccccc12", "activity change, negative = inhibition": 0.53},
      {"smiles": "CCC(=O)c1cc(F)ccc1OCC(=O)Nc1ccc2c(c1)OCCO2", "activity change, negative = inhibition": -1.51},
      {"smiles": "COc1ccccc1NC(=O)CSc1oc(-c2ccco2)nc1S(=O)(=O)c1ccc(Br)cc1", "activity change, negative = inhibition": -4.64},
      {"smiles": "Cn1nnnc1SCCCNCc1cccc(OCc2ccc(Cl)cc2)c1", "activity change, negative = inhibition": 5.77}
    ]}
  ]
}
